Measured values: PubChem BioAssay AID1159580 (chemical genetic matrix, 2015)
About 2,000 (36%) of roughly 5,500 compounds were called active. About 18% were inconclusive and are not listed. No stated cut-off is given here; in the data, active means normalized growth mostly below about 0.91 (no sharp cut-off); inconclusive means no clear call, values can overlap the other calls; inactive means mostly above about 0.92. The list shows a part of the results.

Assay: chemical genetic growth profiling, strain panel (AID 1159580);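 further: tested at 20 µM; growth read once vehicle control cultures reached saturation at 30 °C; 1 = growth at the plate median or of vehicle wells; lower values mean less growth of the strain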
Conditions: S. cerevisiae deletion strains, growth OD

Measured: normalized growth

CC(CC(=O)C1OC1(C)C)C1C(=O)CC2(C)C3=CCC4C(C)(C)C(OC5OCC(O)C(O)C5O)CCC45CC35C(O)CC12C (configuration not stated)
inactive: locus YAL021C, strain ccr4, active compounds read low 1.03 | locus YAL026C, strain drs2, active compounds read low 1.01 | locus YAL030W, strain snc1, active compounds read low 1.04 | locus YBL061C, strain skt5, active compounds read low 1.02 | locus YBR009C, strain hhf1, active compounds read low 1.02 | locus YBR023C, strain chs3, active compounds read low 1.01 | locus YBR171W, strain sec66, active compounds read low 1.03 | locus YBR231C, strain swc5, active compounds read low 1.02 | locus YBR279W, strain paf1, active compounds read low 1.02 | locus YCL011C, strain gbp2, active compounds read low 1.02 | locus YCL016C, strain dcc1, active compounds read low 1 | locus YCL061C, strain MRC1, active compounds read low 1.02 | locus YCL069W, strain vba3, active compounds read low 1.01 | locus YCR088W, strain abp1, active compounds read low 1.02 | locus YDL005C, strain med2, active compounds read low 1.03 | locus YDL040C, strain nat1, active compounds read low 1.02 | locus YDR001C, strain nth1, active compounds read low 1.02 | locus YDR069C, strain doa4, active compounds read low 1.03 | locus YDR137W, strain rgp1, active compounds read low 1.04 | locus YDR159W, strain sac3, active compounds read low 1.04 | locus YDR195W, strain ref2 1.01 | locus YDR297W, strain sur2, active compounds read low 1.02 | locus YDR334W, strain swr1, active compounds read low 1.01 | locus YDR335W, strain msn5, active compounds read low 1.02 | locus YDR392W, strain spt3, active compounds read low 1.03 | locus YEL003W, strain gim4, active compounds read low 1.02 | locus YEL037C, strain rad23, active compounds read low 1.04 | locus YEL061C, strain CIN8 (second series), active compounds read low 1.02 | locus YER015W, strain faa2, active compounds read low 1.02 | locus YER016W, strain bim1, active compounds read low 1.02 | locus YER111C, strain swi4, active compounds read low 1.03 | locus YER155C, strain BEM2 (second series), active compounds read low 1.03 | locus YFR010W, strain ubp6, active compounds read low 1.03 | locus YGL167C, strain pmr1, active compounds read low 1.03 | locus YGL173C, strain kem1, active compounds read low 1.02 | locus YGL227W, strain vid30, active compounds read low 1.02 | locus YGL240W, strain doc1, active compounds read low 1.03 | locus YGL253W, strain hxk2, active compounds read low 1.01 | locus YHR013C, strain ard1, active compounds read low 1.08 | locus YHR027C, strain rpn1, active compounds read low 1.02 | locus YHR142W, strain chs7, active compounds read low 1.01 | locus YJL092W, strain hpr5, active compounds read low 1.02 | locus YJL095W, strain BCK1 (second series), active compounds read low 1.03 | locus YJL115W, strain asf1, active compounds read low 1.01 | locus YJL129C, strain trk1, active compounds read low 1.01 | locus YJL154C, strain vps35, active compounds read low 1.02 | locus YJL164C, strain tpk1, active compounds read low 1.01 | locus YJL166W, strain qcr8, active compounds read low 1.02 | locus YJL187C, strain SWE1, active compounds read low 1.02 | locus YKL160W, strain elf1, active compounds read low 1.03 | locus YKR026C, strain gcn3, active compounds read low 1.03 | locus YKR091W, strain srl3, active compounds read low 1.03 | locus YLL001W, strain dnm1, active compounds read low 1.01 | locus YLL026W, active compounds read low 1.02 | locus YLL041C, strain sdh2, active compounds read low 1.01 | locus YLR027C, strain aat2, active compounds read low 1.03 | locus YLR221C, strain rsa3, active compounds read low 1.02 | locus YLR258W, strain gsy2, active compounds read low 1.01 | locus YLR262C, strain YPT6 (second series), active compounds read low 1.05 | locus YLR320W, strain mms22, active compounds read low 1.04 | locus YLR342W, strain FKS1, active compounds read low 1.01 | locus YLR357W, strain rsc2, active compounds read low 1.02 | locus YLR370C, strain arc18, active compounds read low 1.02 | locus YLR384C, strain iki3, active compounds read low 1.02 | locus YML120C, strain ndi1, active compounds read low 1.02 | locus YMR058W, strain fet3, active compounds read low 1.02 | locus YMR125W, strain sto1, active compounds read low 1.03 | locus YMR129W, active compounds read low 1.02 | locus YMR205C, strain PFK2, active compounds read low 1.03 | locus YMR231W, strain pep5, active compounds read low 1.01 | locus YNL071W, strain lat1, active compounds read low 1.01 | locus YNL209W, strain ssb2, active compounds read low 1.02 | locus YNL248C, strain rpa49, active compounds read low 1.02 | locus YNL322C, strain KRE1 (second series), active compounds read low 1.03 | locus YNR049C, strain mso1, active compounds read low 1.02 | locus YOR001W, strain rrp6, active compounds read low 1.02 | locus YOR070C, strain gyp1, active compounds read low 1.01 | locus YOR080W, strain dia2, active compounds read low 1.03 | locus YOR083W, strain WHI5, active compounds read low 1.02 | locus YOR106W, strain vam3, active compounds read low 1.03 | locus YOR265W, strain rbl2, active compounds read low 1.01 | locus YOR270C, strain vph1, active compounds read low 1.02 | locus YOR290C, strain snf2, active compounds read low 1.02 | locus YPL051W, strain arl3, active compounds read low 1.02 | locus YPL078C, strain atp4, active compounds read low 1.02 | locus YPL106C, strain sse1, active compounds read low 1.04 | locus YPL240C, strain hsp82, active compounds read low 1.04
